A selection: hits, their analogues and other compounds. The true share with any hit is near 19%.
DT40 TDP1 CPT – DT40-hTDP1 cell growth loss with CPT | chicken DT40 Tdp1-/-;hTDP1 cells + 20 nM CPT, ATP luminescence, 48 h | Potency, µM (doses to about 46.2 µM), for the others: at the top dose activity change, negative = growth inhibition, usual class: inhibitors | 420,000 tested, 12% active | AID 686979; note: potency is the fitted concentration of half-maximal effect; nearly all actives have a fitted effect of over 55% in size
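Chicken DT40 Tdp1-/- cells stably complemented with human TDP1 were seeded at 400 cells/well in medium containing 20 nM camptothecin, exposed to pin-transferred compounds, and grown at 37 °C for at least 48 hr. Viability was read as ATP luminescence.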
DT40 TDP1 no CPT – qHTS for Inhibitors of human tyrosyl-DNA phosphodiesterase 1 (TDP1): qHTS in cells in absence of CPT | DT40 Tdp1-/- hTDP1 cells, no CPT, ATP luminescence, 48 h | Potency, µM (highest dose often 46.2 µM), for inactives: at the top dose activity change, negative = growth inhibition, hits mostly inhibitors | 420,000 tested, 15% active; note: potency is the fitted concentration of half-maximal effect; nearly all actives have a fitted effect of over 55% in size
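Camptothecin absent (DMSO only). Human TDP1-complemented DT40 knockout cells, 400 cells/well, 37 °C for minimum 48 hr; ATP measured via CellTiter-Glo, 30 min dark incubation, luminescence.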
ELG1 repair inh – ELG1-dependent DNA repair inhibition; HEK293T ELG1-luciferase reporter, luminescence, 16 h; DNA damage induced by 5-fluorouridine; Potency, µM (doses to about 46.1 µM), without a hit: at the highest dose activity change, negative = inhibition, hits mostly inhibitors; 330,000 tested, 2.3% active; note: potency is the fitted concentration of half-maximal effect; nearly all actives have a fitted effect of over 55% in size
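5-Fluorouridine DNA damage + compound/DMSO, 2,000 cells/well, 16 h, 37 °C/5% CO2. ONE-Glo, 30 min RT, luminescence. Readout = decrease in reporter signal.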
HT1080NT lethal – kills 2HG-producing HT-1080-NT fibrosarcoma cells. HT-1080-NT fibrosarcoma viability, CellTiter-Glo ATP luminescence, 48 h. Potency, µM (series often up to 46.1 µM), inactives show top-dose activity, negative = less viability, hits mostly cytotoxic. 360,000 tested, 1.6% active. AID 686970;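 note: NT is the 2HG producing partner of a matched IDH1 knockdown line; potency is the fitted concentration of half-maximal effect; 0% = DMSO-treated cells and -100% = media-only wells without cells; nearly all actives have a fitted effect of over 55% in size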
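Toxicity toward the 2HG-producing NT line was scored as %Activity, normalised to DMSO and no-cell wells, from CellTiter-Glo luminescence after 48 hours' treatment.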
HT1080 IDH1KD tx – kills HT-1080 cells with IDH1 knockdown; 360,000 tested, 2% active; Potency, µM (doses to about 46.1 µM), for the others: top-dose activity, negative = toxicity, usual class: cytotoxic; HT-1080 IDH1 knockdown viability, ATP luminescence, 48 h;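 note: potency is the fitted concentration of half-maximal effect; 0% = DMSO wells and -100% = cell-free medium wells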
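% activity derives from luminescence (CellTiter-Glo), normalised to DMSO and no-cell wells. HT-1080-IDH1KD cells, 750/well, had 48 h compound exposure at 37 °C.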
IL-1B inflam inh – inhibitors of inflammasome signaling (IL-1 beta secretion); THP-1 LPS/ATP IL-1B secretion, AlphaLISA, 16 h; stronger effect = lower value; activity change, % at 57.5 µM; 360,000 tested, 4.7% active; AID 743279; in the data active = activity change below about -50%; inconclusive = mostly about -30% to -49%
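Secreted IL-1B measured by AlphaLISA bead assay after 16 h compound exposure of THP-1 cells; compounds (final up to 57.5 uM) added 1 h before LPS (250 ng/mL) and ATP (1.25 mM) stimulation; lower signal means less secretion.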
An asterisk follows results filed as active; ? = inconclusive; . = no result given. Unless noted, calls come from the whole dose curve; as a rule, active = well fitted curve in the direction sought with a large enough effect; inconclusive = small, poorly fitted or top-dose-only effect, or another doubt; inactive = no such curve, though single readings can be large; an effect the other way counts as inactive or inconclusive. Unless noted, % is set by controls: 0 for no effect and ±100 for the full control effect.

SMILES	DT40 TDP1 CPT	DT40 TDP1 no CPT	ELG1 repair inh	HT1080NT lethal	HT1080 IDH1KD tx	IL-1B inflam inh
O=c1oc(Nc2cccc(Cl)c2)nc2ccccc12	-26.7%	-24.2%	?	-8.4%	-23.5%	-2.6
O=C(/C=C/c1cccc([N+](=O)[O-])c1)Nc1cccc(NC(=O)c2ccco2)c1	?	16.4µM*	20.6µM*	0.0%	-2.0%	-94.7*
COC(=O)c1ccc(NC(=O)c2ccccc2OCC(=O)Nc2ccc(Br)cc2)cc1	?	10µM*	.	?	?	.
COCCN(C(=S)Nc1ccc(C)c(C)c1)C(C)c1ccco1 (stereo not given)	?	?	?	-0.4%	7.3%	7.6
Cc1ccc(NS(=O)(=O)c2cc(Br)cc3c2N(C(=O)C2CC2)CC3)cc1C	2.59µM*	2.06µM*	.	.	.	.
Cc1cccc(NC(=O)CSc2nnc(-c3ccco3)c(-c3ccco3)n2)c1C	-7.1%	?	-7.2%	9.3%	-4.3%	-87.4*
Cc1cccc(CCNC(=O)CCc2nnc(CCc3ccccc3)o2)n1	-5.7%	5.3%	?	8.3%	-0.4%	2.5
CC(C)OC(=S)N/C(=N\S(=O)(=O)c1ccccc1)c1ccccc1	7.0%	-0.7%	13.8%	7.08µM*	8.91µM*	11.2
CCOC(=O)N1CCc2c(sc(NC(=O)c3ccc(S(=O)(=O)N4CCCC4)cc3)c2C#N)C1	20.6µM*	14.6µM*	16.4µM*	-19.2%	0.5%	11.0
O=c1[nH]nc(Cc2ncc(C(F)(F)F)cc2Cl)c2ccccc12	?	16.4µM*	-7.7%	-1.6%	-21.3%	52.7
CCCCNS(=O)(=O)c1ccc2nc(SCC(=O)Nc3ccccc3)[nH]c2c1	-1.3%	16.4µM*	?	-2.4%	-13.2%	0.0
O=[N+]([O-])/C=C\c1ccc(N2CCCC2)c(F)c1	7.31µM*	2.59µM*	?	?	3.26µM*	-55.5*
CCCCn1c2ccc(F)cc2c2nnc(SCCN3CCOCC3)nc21	?	29.1µM*	-25.3%	?	?	-22.1
O=C(c1cccc(C(F)(F)F)c1)N1CCc2c([nH]c3ccccc23)C1C(F)(F)F (stereo not given)	?	?	0.0%	?	?	-83.1*
CCOc1ccc(C(c2c(NC(=O)c3ccccc3)sc(C)c2C)N2CCN(CCO)CC2)cc1 (stereo not given)	20.6µM*	18.4µM*	-5.6%	?	?	-66.8*
C[C@H](CO)N1C[C@H](C)[C@H](CN(C)Cc2cccc(C(F)(F)F)c2)OCc2ccccc2-c2c(n(C)c3ccccc23)C1=O	5.7%	-12.1%	.	5.2%	8.3%	-5.2
NC(=S)NN=C1CSSC1	7.31µM*	3.66µM*	.	?	?	-100.0*
COc1ccc(C(=O)c2sc3nc(-c4ccccc4)ccc3c2N)cc1	-53.7%	-52.6%	3.4%	4.5%	-23.0%	-25.9
CCn1c2ccccc2c2cc(NC(=O)COC(=O)c3cc(S(N)(=O)=O)c(Cl)cc3Cl)ccc21	-11.1%	?	6.1%	-0.5%	?	79.6
CO[C@H]1CN(C)C(=O)c2cc(NC(=O)c3ccccc3)ccc2OC[C@H](C)NC[C@@H]1C	-15.5%	1.5%	.	7.5%	19.6%	13.4
CCOC(=O)C1c2cccc(O)c2CCN1C(C)=O (stereo not given)	60.9%	-2.6%	.	12.2%	9.4%	2.4
COc1ccccc1S(=O)(=O)N(C)C[C@@H]1OCc2cnnn2CCCC(=O)N([C@@H](C)CO)C[C@@H]1C	-13.6%	-19.6%	.	12.3%	4.3%	11.6
